Experimental data from PubChem BioAssay (NCATS).
Values joined by “and” are separate entries in the source; they are usually repeats but may differ in a detail not shown here. Equal entries are not always repeated. Results filed as inconclusive are left out. Active and inactive are the calls of the source. Unless noted, the call rests on the fitted dose curve.

Experiments:
[1] = target: Glucocorticoid receptor (Homo sapiens) (UniProt P04150); test: qHTS assay for small molecule agonists of glucocorticoid receptor signaling (AID 588532; active means well fitted curve in the direction sought with a large enough effect in the signal ratio, with a control signal flat; the % refers to the signal ratio;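 further: 100% = dexamethasone at 0.1 µM and 0% = DMSO only wells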); conditions: HeLa MMTV-bla, beta-lactamase ratio, agonist, 18 h; activation: stronger effect = higher value, percent of dexamethasone control, DMSO zero
Chain of Glucocorticoid receptor (Homo sapiens) (P04150 whole entry, looked up): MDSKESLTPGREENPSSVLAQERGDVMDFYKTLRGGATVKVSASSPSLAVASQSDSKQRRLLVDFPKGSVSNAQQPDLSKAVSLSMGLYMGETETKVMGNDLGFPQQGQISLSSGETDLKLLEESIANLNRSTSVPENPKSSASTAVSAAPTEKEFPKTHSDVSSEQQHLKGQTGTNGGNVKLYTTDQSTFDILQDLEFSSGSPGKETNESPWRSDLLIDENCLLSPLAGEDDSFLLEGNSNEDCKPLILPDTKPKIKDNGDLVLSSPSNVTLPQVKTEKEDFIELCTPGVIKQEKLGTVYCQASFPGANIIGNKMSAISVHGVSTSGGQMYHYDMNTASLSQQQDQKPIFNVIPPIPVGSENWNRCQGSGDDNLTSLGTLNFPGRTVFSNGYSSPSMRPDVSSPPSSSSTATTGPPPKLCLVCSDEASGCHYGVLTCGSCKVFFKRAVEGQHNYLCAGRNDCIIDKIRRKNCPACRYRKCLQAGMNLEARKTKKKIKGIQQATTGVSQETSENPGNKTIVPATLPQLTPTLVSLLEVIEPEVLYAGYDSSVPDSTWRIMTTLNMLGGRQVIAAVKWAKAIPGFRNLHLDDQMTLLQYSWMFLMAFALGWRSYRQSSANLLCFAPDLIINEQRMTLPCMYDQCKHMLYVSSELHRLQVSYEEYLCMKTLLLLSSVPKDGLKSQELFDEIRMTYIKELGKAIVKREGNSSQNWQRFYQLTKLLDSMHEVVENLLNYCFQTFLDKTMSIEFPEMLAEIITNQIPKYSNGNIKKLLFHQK
Method in brief: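 HeLa GRE-bla reporter cells; 18 h compound exposure at 37 C; 2 h CCF4 loading at room temperature; fluorescence at 460 and 530 nm; EC50 by Hill equation.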

[2] = target: Glucocorticoid receptor (Homo sapiens) (UniProt P04150); test: qHTS assay for small molecule antagonists of glucocorticoid receptor signaling (AID 588533; active means well fitted inhibition curve with a large enough effect in the signal ratio, with a control signal flat, not every such curve was filed as active; the % refers to the signal ratio; further: on the % scale 0 is the no-effect control and ±100 the full control effect)
Method in brief: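 Antagonist-mode qHTS: compound titrations added to GRE-bla HeLa cells, then dexamethasone 2 nM final; 18 h, 37 C. CCF4 FRET fluorescence normalized to dexamethasone and DMSO; IC50 from Hill fit.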

[3] = target: Vitamin D3 receptor (Homo sapiens) (UniProt P11473); test: qHTS assay for small molecule agonists of vitamin D receptor signaling (AID 588543);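 further: 0% = DMSO basal and 100% = reference agonist control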
Chain of Vitamin D3 receptor (Homo sapiens) (P11473 whole entry, looked up): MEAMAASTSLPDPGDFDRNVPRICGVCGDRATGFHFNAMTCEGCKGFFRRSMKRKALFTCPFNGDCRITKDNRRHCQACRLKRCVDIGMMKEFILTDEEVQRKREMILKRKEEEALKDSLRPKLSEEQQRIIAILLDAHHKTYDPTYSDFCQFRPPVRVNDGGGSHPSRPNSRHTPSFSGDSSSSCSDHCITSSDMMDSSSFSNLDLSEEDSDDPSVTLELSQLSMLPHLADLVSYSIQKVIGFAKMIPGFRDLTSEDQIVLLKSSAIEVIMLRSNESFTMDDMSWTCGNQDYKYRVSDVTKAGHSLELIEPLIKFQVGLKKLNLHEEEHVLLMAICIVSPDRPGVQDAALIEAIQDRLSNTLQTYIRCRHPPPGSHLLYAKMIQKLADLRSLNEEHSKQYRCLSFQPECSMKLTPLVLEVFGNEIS
Method in brief: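 qHTS in agonist mode: compound titrations stimulate a VDR-driven β-lactamase reporter in HEK293T cells over 16 h at 37 °C. Response normalized to 50 nM 1α,25-dihydroxyvitamin D3 = 100%, DMSO = 0%; Hill fitting gives EC50 and maximal response.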

[4] = target: Thyroid hormone receptor beta (Homo sapiens) (UniProt P10828); test: qHTS assay for small molecule agonists of thyroid hormone receptor beta signaling (AID 588545);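 further: 0% = DMSO only and 100% = 10 nM T3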
Chain of Thyroid hormone receptor beta (Homo sapiens) (P10828 whole entry, looked up): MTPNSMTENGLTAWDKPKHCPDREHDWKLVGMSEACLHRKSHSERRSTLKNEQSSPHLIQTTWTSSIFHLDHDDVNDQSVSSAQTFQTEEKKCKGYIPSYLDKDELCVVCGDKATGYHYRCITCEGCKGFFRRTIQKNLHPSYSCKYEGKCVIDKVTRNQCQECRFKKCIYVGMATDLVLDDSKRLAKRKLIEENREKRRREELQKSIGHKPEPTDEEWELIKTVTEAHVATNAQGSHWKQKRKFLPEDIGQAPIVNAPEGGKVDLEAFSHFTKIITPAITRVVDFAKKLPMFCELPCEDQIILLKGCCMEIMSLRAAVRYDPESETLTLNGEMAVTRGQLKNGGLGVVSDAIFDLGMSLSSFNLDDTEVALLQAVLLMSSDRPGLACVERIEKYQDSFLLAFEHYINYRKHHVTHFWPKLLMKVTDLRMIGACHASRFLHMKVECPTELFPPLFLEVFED
Method in brief: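 Efficacy and EC50 values derive from Hill fits of qHTS titration data, normalized to 10 nM T3 and DMSO-only wells. HEK 293 reporter cells were stimulated for 18 hrs at 37 C, with beta-lactamase activity measured by CCF4 fluorescence.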

[5] = qHTS assay for environmental chemicals that activate the Aryl hydrocarbon Receptor (AhR) signaling pathway (AID 651777; active means well fitted curve in the direction sought with a large enough effect; an effect the other way counts as inactive or inconclusive; further: % of control where 0% means no effect; nearly all actives have a fitted effect of over 15% in size); conditions: 1A2-DRE human hepatoma cells, luciferase, 24 h; activation: stronger effect = higher value
Method in brief: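 Concentration–response screening used 1,200 1A2-DRE cells per well, 24 hr compound exposure (37 C, 5% CO2), and One-Glo luminescence as the AhR-driven CYP1A2 reporter signal.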

[6] = target: Peroxisome proliferator-activated receptor alpha (Homo sapiens) (UniProt Q07869); test: qHTS assay for small molecule agonists of the peroxisome proliferator-activated receptor alpha (PPARalpha) signaling pathway (AID 651778; active means well fitted curve in the direction sought with a large enough effect; an effect the other way counts as inactive or inconclusive; further: potency means the concentration at half of the fitted maximal effect; on max response: % of control where 0% means no effect); conditions: PathHunter PPARalpha complementation, chemiluminescence, 6 h; max response: stronger effect = higher value
Chain of Peroxisome proliferator-activated receptor alpha (Homo sapiens) (Q07869 whole entry, looked up, the tested form may be a part): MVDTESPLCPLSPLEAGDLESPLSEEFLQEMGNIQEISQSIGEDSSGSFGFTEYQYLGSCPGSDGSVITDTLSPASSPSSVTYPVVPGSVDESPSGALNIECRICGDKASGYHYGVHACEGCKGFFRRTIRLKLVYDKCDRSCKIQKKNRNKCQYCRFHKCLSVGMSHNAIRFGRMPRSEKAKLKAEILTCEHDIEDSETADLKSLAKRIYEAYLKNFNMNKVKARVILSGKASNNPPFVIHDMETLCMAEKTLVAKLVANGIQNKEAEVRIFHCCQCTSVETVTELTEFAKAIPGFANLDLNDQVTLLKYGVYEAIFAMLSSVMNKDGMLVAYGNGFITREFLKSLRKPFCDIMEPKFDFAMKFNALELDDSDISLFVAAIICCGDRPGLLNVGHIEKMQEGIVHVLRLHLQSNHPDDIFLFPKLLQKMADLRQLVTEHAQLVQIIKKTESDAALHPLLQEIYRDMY
Method in brief: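 Enzyme-fragment complementation assay in which ligand-bound PPARalpha translocates and forms an active enzyme that generates chemiluminescence. Cells were plated overnight, exposed to compound for 6 hr at 37 C, and then given detection reagent for 60 min at room temperature.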

[7] = qHTS assay for small molecule agonists of the antioxidant response element (ARE) signaling pathway measured by Nrf2-dependant transcriptional activity (AID 720636; active means well fitted curve in the direction sought with a large enough effect in the repeat runs; an effect the other way counts as inactive or inconclusive; further: potency means the concentration at half of the fitted maximal effect;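 on activation: HepG2 cells with an ARE-driven luciferase reporter; % of control where 0% means no effect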)
Method in brief: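 Attachment 6 hr at 37 C, then compound versus DMSO vehicle for 16 hr in ARE-luc HepG2 cells (1% dialyzed FBS); luminescence recorded 30 min after ONE-Glo addition at room temperature.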

[8] = qHTS assay for small molecule agonists of the antioxidant response element (ARE) signaling pathway measured by Nrf2-dependant transcriptional activity - cell viability counter screen (AID 720653; active means well fitted curve in the direction sought with a large enough effect in the repeat runs; an effect the other way counts as inactive or inconclusive; further: on the % scale 0 is the no-effect control and ±100 the full control effect); conditions: ARE-bla HepG2 viability, CellTiter-Glo ATP luminescence, 16 h; max response: stronger effect = lower value
Method in brief: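 ARE-bla HepG2 cells treated with compounds for 16 h at 37C; this counter screen measures viability as intracellular ATP by CellTiter-Glo luminescence after 30 min at room temperature.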

[9] = qHTS assay for cell viability of HEK293 cells (AID 743288; active means well fitted curve in the direction sought with a large enough effect; an effect the other way counts as inactive or inconclusive; further: on the % scale 0 is the no-effect control and ±100 the full control effect; nearly all actives have a fitted effect of over 50% in size); conditions: ATP luminescence (CellTiter-Glo), 18 h; max response: stronger effect = lower value
Method in brief: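 Quantitative high-throughput screen: compounds were pinned onto parental HEK293 cells (2,000 per well) after a minimum 5 h settling at 37 C, incubated 18 h at 37 C, and intracellular ATP measured by luciferase luminescence.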

[10] = qHTS assay for cell viability of the p53RE-bla HCT-116 cell line (AID 743292; active means well fitted curve in the direction sought with a large enough effect; an effect the other way counts as inactive or inconclusive; further: on the % scale 0 is the no-effect control and ±100 the full control effect; nearly all actives have a fitted effect of over 55% in size)
Method in brief: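 Compound-exposed HCT-116 (p53RE-bla) cells, 4,000 per well, were kept 16 h at 37 C following a 5 h preincubation. Cell number was estimated from total ATP by CellTiter-Glo luminescence read after 30 min at room temperature.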

[11] = target: Peroxisome proliferator-activated receptor delta (Homo sapiens) (UniProt Q03181); test: qHTS assay for small molecule agonists of peroxisome proliferator-activated receptor delta signaling (AID 588534);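 further: 0% = DMSO basal wells and 100% = positive control agonist at 10 µM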
Chain of Peroxisome proliferator-activated receptor delta (Homo sapiens) (Q03181 whole entry, looked up): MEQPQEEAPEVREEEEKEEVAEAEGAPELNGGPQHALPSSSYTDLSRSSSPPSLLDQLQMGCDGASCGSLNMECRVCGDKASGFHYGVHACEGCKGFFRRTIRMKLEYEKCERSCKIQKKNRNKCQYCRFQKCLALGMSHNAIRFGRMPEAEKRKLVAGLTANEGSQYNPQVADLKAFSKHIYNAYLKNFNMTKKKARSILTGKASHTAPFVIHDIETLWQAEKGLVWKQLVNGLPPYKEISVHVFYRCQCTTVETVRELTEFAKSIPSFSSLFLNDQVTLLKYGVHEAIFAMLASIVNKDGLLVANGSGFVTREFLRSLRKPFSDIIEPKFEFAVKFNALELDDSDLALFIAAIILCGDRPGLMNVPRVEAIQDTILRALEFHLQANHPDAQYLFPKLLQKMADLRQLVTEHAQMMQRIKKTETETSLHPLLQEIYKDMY
Method in brief: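 Titration series tested in agonist mode on beta-lactamase reporter cells; 18 hrs at 37 C after a 5 hr pre-incubation. Readout: CCF4 fluorescence, 2 hrs RT. Hill equation gives EC50 and maximal response.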

[12] = qHTS assay for small molecule antagonists of peroxisome proliferator-activated receptor delta signaling (AID 588535); conditions: HEK293T PPARd-UAS-bla, beta-lactamase FRET ratio, 18 h; 460 nm channel;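 further: cells co-treated with a PPAR-delta agonist as stimulator during compound exposure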
Method in brief: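 Beta-lactamase reporter read-out (405 nm excitation, 460/530 nm emission) after CCF4 loading for 2 hrs at RT. HEK293T PPAR-delta-UAS-bla cells, 2% charcoal/dextran FBS, compounds for 18 hrs at 37 C. Hill fit gave IC50 and efficacy.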

[13] = target: Thyroid hormone receptor beta (Homo sapiens) (UniProt P10828); test: qHTS assay for small molecule antagonists of thyroid hormone receptor beta signaling (AID 588547; active means well fitted inhibition curve with a large enough effect in the signal ratio, with a control signal flat, not every such curve was filed as active; the % refers to the signal ratio;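 further: cells stimulated with 0.4 nM T3 agonist during compound exposure; series mostly up to about 77 µM; on the % scale 0 is the no-effect control and ±100 the full control effect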); conditions: TR-UAS-bla HEK293, beta-lactamase ratio, antagonist mode, 18 h
Method in brief: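 TR-UAS-bla GripTite HEK293 cells in 2% charcoal/dextran FBS medium; compounds 0.59 nM to 92 uM with T3 at 0.4nM final, 18 h at 37 C. Beta-lactamase read by CCF4 fluorescence (460/530 nm); Hill fits gave IC50 and efficacy.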

[14] = target: Vitamin D3 receptor (Homo sapiens) (UniProt P11473); test: qHTS assay for small molecule antagonists of vitamin D receptor signaling (AID 588541);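 further: receptor activated by calcitriol during compound treatment; series mostly up to about 77 µM; on the % scale 0 is the no-effect control and ±100 the full control effect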
Method in brief: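 VDR-UAS-bla HEK293T cells in 2% charcoal-stripped FBS were stimulated with 1-alpha,25-dihydroxyvitamin D3 (3 nM final) plus compound for 16 h at 37 C. The beta-lactamase CCF4 readout was normalized to 50 nM agonist and DMSO, and Hill fits gave IC50.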

[15] = target: Retinoic acid receptor RXR-alpha (Homo sapiens) (UniProt P19793); test: qHTS assay for small molecule agonists of retinoid X receptor alpha signaling (AID 588544);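 further: 0% = DMSO basal wells and 100% = reference agonist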
Chain of Retinoic acid receptor RXR-alpha (Homo sapiens) (P19793 whole entry, looked up): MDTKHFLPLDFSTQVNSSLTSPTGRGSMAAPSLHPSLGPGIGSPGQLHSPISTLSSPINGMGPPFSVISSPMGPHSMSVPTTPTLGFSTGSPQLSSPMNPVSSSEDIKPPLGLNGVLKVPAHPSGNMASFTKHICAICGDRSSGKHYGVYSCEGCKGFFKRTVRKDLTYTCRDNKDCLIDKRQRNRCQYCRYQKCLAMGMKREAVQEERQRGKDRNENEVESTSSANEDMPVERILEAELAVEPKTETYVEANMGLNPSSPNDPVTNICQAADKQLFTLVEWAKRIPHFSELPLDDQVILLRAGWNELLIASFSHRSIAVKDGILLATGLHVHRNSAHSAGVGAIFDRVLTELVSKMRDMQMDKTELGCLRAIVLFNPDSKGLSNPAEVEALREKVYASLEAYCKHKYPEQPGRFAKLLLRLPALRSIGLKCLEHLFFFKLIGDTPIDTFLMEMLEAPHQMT

[16] = qHTS assay for small molecule antagonists of retinoid X receptor alpha signaling (AID 588546; active means well fitted inhibition curve with a large enough effect in the signal ratio, with a control signal flat, not every such curve was filed as active; the % refers to the signal ratio); conditions: HEK293T RXRa-UAS-bla, beta-lactamase ratio, antagonist mode; measured here: W530 green channel, cytotoxicity proxy
Method in brief: (§1)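 Beta-lactamase reporter inhibition, read as CCF4 fluorescence ratio (ex 405, em 460/530 nm) after 2 h at RT. HEK293T UAS-bla cells, 2500/well, were stimulated with 9-cis-RA at 500 or 100 nM final alongside test compound for 18 h at 37 C.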

[17] = target: Retinoic acid receptor RXR-alpha (Homo sapiens) (UniProt P19793); test: as above; conditions: HEK293T RXRa-UAS-bla, beta-lactamase ratio, antagonist mode
Method in brief: as §1

[18] = qHTS assay for small molecule activators of the p53 signaling pathway (AID 651743; active means well fitted activation curve with a large enough effect in the signal ratio, not every such curve was filed as active; the % refers to the signal ratio; further: potency means the concentration at half of the fitted maximal effect; on activation: series mostly up to about 92 µM; % of control where 0% means no effect); conditions: HCT-116 p53RE-bla, beta-lactamase FRET ratio, 16 h; activation: stronger effect = higher value
Method in brief: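 Reporter: beta-lactamase driven by p53 response elements, stably integrated in HCT-116 cells. Cells seeded at 4,000/well, 5 h preincubation, compound (DMSO) 16 h at 37 C; B/G FRET substrate 2 h RT; fluorescence intensity read.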

[19] = qHTS assay for small molecule activators of the nuclear factor-kappa B (NF-kB) signaling pathway (AID 651749; active means well fitted activation curve with a large enough effect in the signal ratio; the % refers to the signal ratio; further: series mostly up to about 77 µM; % of control where 0% means no effect); conditions: NF-kB-bla ME-180 cells, beta-lactamase FRET ratio, 16 h; activation: stronger effect = higher value
Method in brief: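 NF-kB-bla ME-180 cells, 2,000/well; 23 nL compound or DMSO pinned; 16 hr, 37C/5% CO2; beta-lactamase FRET read-out.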

[20] = target: Nuclear receptor subfamily 1 group I member 2 (Rattus norvegicus) (UniProt Q9R1A7); test: qHTS assay for small molecule activators of the rat pregnane X receptor (rPXR) signaling pathway (AID 651751; call rule not given here; further: 0% is about no effect); conditions: rPXR reporter cells, luciferase (One-Glo), 24 h
Chain of Nuclear receptor subfamily 1 group I member 2 (Rattus norvegicus) (Q9R1A7 whole entry, looked up): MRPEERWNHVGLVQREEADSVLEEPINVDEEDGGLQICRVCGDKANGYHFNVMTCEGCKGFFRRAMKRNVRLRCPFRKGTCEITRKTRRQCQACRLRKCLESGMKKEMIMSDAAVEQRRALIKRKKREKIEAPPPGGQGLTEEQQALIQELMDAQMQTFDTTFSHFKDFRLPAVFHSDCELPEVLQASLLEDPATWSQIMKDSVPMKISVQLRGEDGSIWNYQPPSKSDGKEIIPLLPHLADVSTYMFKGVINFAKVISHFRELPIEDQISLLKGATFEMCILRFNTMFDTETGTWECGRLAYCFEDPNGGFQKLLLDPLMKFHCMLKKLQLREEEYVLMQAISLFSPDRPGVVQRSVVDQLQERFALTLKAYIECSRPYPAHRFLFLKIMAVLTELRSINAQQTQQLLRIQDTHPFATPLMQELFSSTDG

CC(C)[C@@H](Nc1ccc(C(F)(F)F)cc1Cl)C(=O)OC(C#N)c1cccc(Oc2ccccc2)c1 (stereo partly drawn)
inactive: activation [1] -3.97% | Potency [2] | outcome [3] | Potency [4] | activation [5] 0.736% | max response [6] -1.14% | Potency [7] | max response [8] -3.6% | max response [9] -27.3% | Potency [10]

CCCN(CCOc1c(Cl)cc(Cl)cc1Cl)C(=O)n1ccnc1
26.8% and 55.9%: max response [12]
inactive: activation [1] 3.18% and 2.99% | Potency [2] | outcome [11] | Potency [4] | activity change % (negative = inhibition) [13] 22.9% | max response [6] -1.45% and -1.52% | Potency [7] | max response [8] -20.2% and 3.11% | max response [9] -28.6% and -28.7% | Potency [10]

N#Cc1cc(I)c(O)c(I)c1
inactive: outcome [11] | Potency [14] | outcome [3] | Potency [15] | Potency [4] | max response [17] -13.5% | activation [19] 1.07% | activation [5] -1.69% | Potency [7] | max response [8] -6.44% | max response [9] -4.72% | max response [20] -7.71%
43.3%: max response [12]
active: Potency [18] 44.7 µM | Potency [6] 15.8 µM
0.0011%: max response [16]

O=C(O)c1c(Cl)ccc2cc(Cl)cnc12
inactive: activation [1] 3.46% | Potency [2] | outcome [11] | Potency [14] | outcome [3] | Potency [15] | Potency [4] | max response [17] -13.1% | activation [19] -0.182% | activation [5] 2.06% | max response [6] -2.09% | Potency [7] | max response [8] -9.56% | max response [9] -11.4% | Potency [10] | max response [20] -2.15%
3.11%: max response [16]
71.4%: max response [12]

c1ccc2c(c1)c1cccc3ccc4cccc2c4c31
inactive: outcome [11] | outcome [3] | Potency [4] | Potency [7]

Cc1nc(N(C)C)nc(OC(=O)N(C)C)c1C
inactive: activation [1] 1.95% | Potency [2] | outcome [11] | Potency [14] | Potency [15] | Potency [4] | max response [17] 5.66% | activity change % (negative = inhibition) [13] -14.4% | activation [5] -0.147% | max response [6] -0.626% | Potency [7] | max response [9] -11.4% | Potency [10] | max response [20] -4.44%
-14.1%: max response [16]
13.1%: max response [12]

CCOc1cc(C(C)(C)C)ccc1C1COC(c2c(F)cccc2F)=N1 (stereo not drawn)
inactive: outcome [11] | outcome [3] | Potency [4] | activity change % (negative = inhibition) [13] -28.7% | activation [5] 6.58% | max response [6] 6.72% | max response [8] -8.55% | max response [9] -20%
-21.7%: max response [12]

CCN(CC)C(=O)SCc1ccc(Cl)cc1
-13.2%: max response [16]
inactive: activation [1] -4.08% | Potency [2] | Potency [14] | outcome [3] | Potency [15] | Potency [4] | max response [17] -31.3% | activity change % (negative = inhibition) [13] 12% | activation [18] 1.13% | activation [19] -0.511% | activation [5] 2.07% | max response [6] -1.35% | max response [8] -5.19% | max response [9] -14.7% | Potency [10] | max response [20] 1.53%

Clc1ccc(-c2cc(Cl)c(Cl)cc2Cl)cc1Cl
inactive: activation [1] -2.9% | Potency [2] | outcome [11] | Potency [14] | Potency [4] | max response [17] 4.83% | activity change % (negative = inhibition) [13] -25.9% | activation [18] -5.87% | activation [19] 5.08% | activation [5] 1.74% | max response [6] 0.243% | Potency [7] | max response [8] 3.45% | max response [9] -23.9% | Potency [10] | max response [20] -1.84%
-9.16%: max response [16]

C[N+]1(C)CCCCC1
inactive: outcome [11] | Potency [14] | outcome [3] | Potency [15] | Potency [4] | max response [17] 0.987% | activity change % (negative = inhibition) [13] 2.54% | activation [18] 0.854% | activation [19] 0.391% | activation [5] 0.858% | max response [6] -0.937% | Potency [7] | max response [9] -11.8% | Potency [10] | max response [20] 3.55%
-14.2%: max response [12]
-2.65%: max response [16]

CCOP(=S)(OCC)SC(CCl)N1C(=O)c2ccccc2C1=O (stereo not drawn)
inactive: outcome [11] | Potency [14] | outcome [3] | Potency [4] | activity change % (negative = inhibition) [13] 7.21% | activation [18] -5.87% | activation [5] 0.999% | max response [6] -0.704% | max response [8] -13.6% | max response [9] -5.75% | Potency [10]
3.14%: max response [16]
51.4%: max response [12]

CC(O)CN(CC(C)O)CC(C)O (stereo not drawn)
inactive: activation [1] 4.4% | Potency [2] | outcome [11] | Potency [4] | max response [17] 3.2% | activity change % (negative = inhibition) [13] 25% | activation [18] -9.86% | max response [6] -2.83% | Potency [7] | max response [8] -8.2% | max response [9] -4.13% | Potency [10] | max response [20] -0.821%
-0.813%: max response [16]
-32.2%: max response [12]

CCCOCC(=Nc1ccc(Cl)cc1C(F)(F)F)n1ccnc1
active: Potency [7] 61.1 µM
inactive: activation [1] -3.28% | Potency [2] | outcome [11] | Potency [14] | outcome [3] | Potency [15] | Potency [4] | activation [19] -1.47% | activation [5] 14% | max response [6] 9.44% | max response [8] -4.06% | max response [9] -21.5% | Potency [10]
18.7%: max response [12]
